Shown are actives, neighbours in structure and some others; about 2.2% of the full set was active somewhere.
SMARCA2 activ: SMARCA2 (BRM) function activators, primary screen, cell-based, luminescence, high throughput; MG213 cells, MMTV-luciferase reporter, dexamethasone, overnight; activation, % at 9.1 µM; 370,000 tested, 1% active; AID 652017, 2013; in the data active = activation above about 7.8%;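 also: 0% = vehicle wells and 100% = reference activator wells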
HIF activator: HIF pathway transcriptional activators, primary screen, cell-based, U2OS HRE-luciferase, luminescence; 300,000 tested, 0.32% active; AID 1910, 2009; activation, % at 7.5 µM (by protocol); U2OS HRE-luciferase reporter; normalized: DMSO 0%, desferrioxamine 100%;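 active = mean activation of at least 10% of the iron chelator positive control signal, with at least half of replicates also reaching 10%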
GalR3 antag: GalR3 antagonists in HEK293 cells, primary screen, cell-based, fluorescence readout | Galanin receptor type 3 (Homo sapiens), O60755 | HEK293 GalR3-CNG cAMP membrane potential fluorescence; galR3 body fused to GalR1 C-terminus | AID 651719, 2012 | 360,000 tested, 0.44% active | inhibition, % at 3 µM;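 active = inhibition above the screen-wide average plus 3 SD, cut at about 13% in these data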;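 also: forskolin and galanin both at EC90 stimulate the cells; cAMP rise reported by CNG channel membrane potential dye signal; 0% = forskolin plus galanin with DMSO and 100% = forskolin alone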
Target sequence (O60755 1-299 limits assumed): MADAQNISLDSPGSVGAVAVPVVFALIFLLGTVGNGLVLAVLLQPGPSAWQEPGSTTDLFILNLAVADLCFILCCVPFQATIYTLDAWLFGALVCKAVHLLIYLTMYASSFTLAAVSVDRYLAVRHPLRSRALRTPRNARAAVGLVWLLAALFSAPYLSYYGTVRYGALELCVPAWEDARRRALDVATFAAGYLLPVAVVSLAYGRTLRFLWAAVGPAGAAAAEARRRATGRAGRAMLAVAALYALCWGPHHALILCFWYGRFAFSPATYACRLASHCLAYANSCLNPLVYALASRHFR
FXN GAA850 act: FXN promoter activators, primary screen, cell-based, luciferase luminescence, HEK293 lucGAA850. activation, % at 6 µM. HEK293 lucGAA850 FXN promoter luciferase reporter, 24 h; percent of 10 µM SAHA response. 360,000 tested, 0.56% active;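 active = activation above the average of all compounds screened plus 3 SD, cutoff fixed separately per campaign, cut at about 7.5% in these data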;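 also: 0% = DMSO wells and 100% = 10 µM SAHA wells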
Hsp70 activator: Hsp70 transcriptional activators, primary screen, cell-based, HeLa, Hsp70 promoter luciferase, luminescence, 10 µM; HeLa Hsp70 promoter luciferase reporter; scaled: vehicle 0, proteasome-inhibitor control 100%; activation, % at 10 µM; 200,000 tested, 0.04% active;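 active = activation above the mean across all tested compounds plus 3 SD, cutoff set per campaign, cut at about 5.5% in these data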;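 also: 100% = MG132 at 30 µM as the positive control and 0% = DMSO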
SMARCA2 conf: SMARCA2 (BRM) function activators, confirmation, cell-based, luminescence, triplicate | shares compounds with SMARCA2 activ | MG213 cells, MMTV-luciferase with dexamethasone, overnight; MG213 cells expressing E1A, Rb sequestered; DMSO wells 0%, reference activator 100% | activation, % at 9.1 µM | 3,500 tested, 30% active | AID 652260, 2013;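 active = activation above its plate's cutoff, the mean activation of tested wells plus 3 SD, cut at about 7.9% in these data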
VP16 Luc act: GAL4-VP16 luciferase reporter activation, counter-screen for SMARCA2 (BRM) activator project, cell-based, pG5luc, luminescence, high throughput | activation, % at 9.1 µM | shares compounds with SMARCA2 activ | 3,500 tested, 41% active | HEK293 GAL4-VP16 pG5luc reporter; scaled: DMSO wells 0%, SAHA wells 100%;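 active = activation above the solvent-only control well mean plus 3 SD, averaged across control plates, cut at about 5.2% in these data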
* = called active by the depositor; · = no result given.

SMILES	SMARCA2 activ	HIF activator	GalR3 antag	FXN GAA850 act	Hsp70 activator	SMARCA2 conf	VP16 Luc act
Nc1cccc(O)c1	9.7*	·	0.1	1.5	·	4.7	0.7
Cc1cc(C)c(S(=O)(=O)c2cccc(Cl)c2)c(=O)[nH]1	11.1*	-0.9	-9.7	-0.6	·	-3.4	0.0
COc1ccc(C(C(=O)N(C)C2CCCC2)N(Cc2ccc(F)cc2)C(=O)c2cc(C)[nH]n2)cc1OC (stereo not given)	10.8*	·	·	·	·	3.9	0.5
O=C(NC1CC1)c1cccc(NC(=O)C2CCCCC2)c1	8.1*	·	-4.6	0.3	·	0.3	0.6
CCc1nn(CC(=O)N2CCN(c3ccc(OC)cc3)CC2)c(=O)c2cc3occc3n12	8.4*	0.1	-9.7	3.0	·	0.4	3.3
Cc1cc(C)c2[nH]c(=O)c(CN(Cc3cccnc3)C(=S)NCCCN(C)C)cc2c1	10.9*	0.0	-7.2	1.9	-0.2	-4.1	1.8
COc1cc(C=Nn2c(-c3cc(-c4ccccc4)n[nH]3)n[nH]c2=S)ccc1OC(C)=O	14.0*	·	·	·	·	10.3*	3.1
COC(=O)c1ccc(NC(=O)CSc2nc3ccccc3c(=O)[nH]2)cc1	-0.2	-0.5	-5.9	1.3	-0.1	·	·
O=[N+]([O-])c1ccccc1N/N=C/c1cc2ccccc2nc1Cl	8.2*	0.7	-4.9	0.9	-0.1	11.0*	5.3*
O=C(CCCN1C(=O)c2ccccc2C1=O)NCCCN1CCOCC1	-2.0	-0.7	-4.0	2.1	-0.3	·	·
Cc1ccc(NC(=O)c2cnccn2)c(Br)c1	10.2*	-4.2	-9.4	5.2	·	7.6	6.2*
O=C(CCc1nnc(CCCc2ccccc2)o1)NCCc1ccccc1	1.3	0.5	-0.8	0.2	-0.2	·	·
Cc1cc(C(=O)COC(=O)c2ccc(Br)o2)c(C)n1C	9.7*	3.0	-2.8	3.1	0.2	15.3*	6.5*
CC1(C)CC(NC(=O)c2cc(Cl)ccc2Cl)CC(C)(C)N1	10.4*	2.8	-1.1	0.6	·	-2.6	0.2
COc1cc2ccccc2cc1C(=O)Nc1ccc(N2CCN(C)CC2)cc1	18.6*	1.3	-6.5	6.5	·	9.7*	8.8*
O=C(NC1CCCCN(Cc2ccc(Cl)cc2)C1=O)c1cccs1 (stereo not given)	-2.9	·	·	·	·	·	·
CCCCCCCCN1C(=O)[C@@H](CC(=O)N2CCCCC2)C[C@@]2(C(=O)OC)C1=C[C@H](C1CCCC1)O[C@@H]2C	-3.8	·	1.2	·	·	·	·
NC(=O)CSc1nc2ccccc2c(=O)n1Cc1ccccc1	-1.3	0.4	-12.7	1.3	·	·	·
COc1nccc(C(F)(F)F)c1C(=O)NC(=O)Nc1c(C)cccc1C	-2.6	0.2	-7.5	0.2	·	·	·
COc1cc(/C=N/NC(=O)CN(CCc2ccccc2)S(=O)(=O)c2ccc(NC(C)=O)cc2)cc(OC)c1OC	-5.0	-0.8	4.5	2.6	-0.1	·	·
C=CCN1[C@H](C)COc2cc(F)ccc2S1(=O)=O	7.5	·	·	·	·	·	·
COc1ccc(-c2csc(NCc3ccco3)n2)cc1	9.2*	2.3	-1.2	5.0	0.0	9.5*	12.8*
O=C(/C=C/c1ccc(Cl)cc1)Nc1cc(S(=O)(=O)N2CCOCC2)ccc1N1CCOCC1	8.2*	·	3.0	1.3	·	2.0	-0.1
N/C(=N\OC(=O)c1cccc(Br)c1)c1ccncc1	8.0*	0.2	-4.4	3.5	0.2	7.2	7.4*
O=S(=O)(Nc1nc2ccccc2nc1NCc1ccco1)c1ccc(Cl)cc1	0.9	0.0	7.0	0.1	0.0	·	·
